Measured values from the supplement of paper PMC10849652.
Of roughly 7,900 targets only a part is listed; those with a hit were picked by preference. About 0.6% of all pairs of compound and target were hits.

What was measured:
Assay in all cases: log2 fold change, soluble protein after heating vs DMSO (PISA); higher = thermal stabilisation; K562 cells, 10 uM, 30 min; active = over 0.2 and 3.5 SD of the protein, either way, in both replicates (recomputed)
[1] = compound: CC1=C(C=C(C=C1)NC(=O)C2=CC(=CC=C2)C(C)(C)C#N)NC3=CC4=C(C=C3)N=CN(C4=O)C
Outline: (§1)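 Soluble protein was defined as the supernatant after 21,000xg for 90 min. It came from K562 cells at 2×10^6 cells/mL given 10 μM compound for 30 min, heated in aliquots for 3 min across 48°C-58°C, pooled, and extracted in PBS with 0.5% NP-40 at 4°C, and was quantified by TMTpro 16plex LC-MS/MS with equalised channel sums. Thermal stability against control samples, from duplicates, is reported as log2 fold change.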

[2] = compound: CC1=C(C=C(C=C1)NC(=O)C2=CC(=CC=C2)N(C)C)NC(=O)C3=CC=C(C=C3)O
Outline: as §1

[3] = compound: CC1=CC=C(C=C1)SC2=C3C=C(SC3=CN=C2)C(=O)N
Outline: as §1

[4] = compound: CC1=NC(=CC=C1)C2=C(N=C(N2)C(C)(C)C)C3=CC4=NC=CN=C4C=C3
Outline: as §1

Nexturastat A = compound: CCCCN(Cc1ccc(C(=O)NO)cc1)C(=O)Nc1ccccc1 [Nexturastat A]
Outline: as §1

vemurafenib = compound: CCCS(=O)(=O)Nc1ccc(F)c(C(=O)c2c[nH]c3ncc(-c4ccc(Cl)cc4)cc23)c1F [vemurafenib]
Outline: as §1

[5] = compound: CCCS(=O)(=O)Nc1ccc(F)c(C(=O)c2c[nH]c3ncc(Cl)cc23)c1F
Outline: as §1

[6] = compound: CCCc1cc(C)[nH]c(=O)c1CNC(=O)c1cc(-c2ccnc(N3CCN(C)CC3)c2)cc2c1cnn2C(C)C
Outline: as §1

givinostat = compound: CCN(CC)Cc1ccc2cc(COC(=O)Nc3ccc(C(=O)NO)cc3)ccc2c1 [givinostat]
Outline: as §1

barasertib = compound: CCN(CCCOc1ccc2c(Nc3cc(CC(=O)Nc4cccc(F)c4)[nH]n3)ncnc2c1)CCOP(=O)(O)O [barasertib]
Outline: as §1

[7] = compound: CC[C@@H]1C(=O)N(C)c2cnc(Nc3ccc(C(=O)NC4CCN(C)CC4)cc3OC)nc2N1C1CCCC1
Outline: as §1

volasertib = compound: CC[C@@H]1C(=O)N(C)c2cnc(Nc3ccc(C(=O)N[C@H]4CC[C@H](N5CCN(CC6CC6)CC5)CC4)cc3OC)nc2N1C(C)C [volasertib]
Outline: as §1

[8] = compound: CC[C@H](C)N1C=C(C2=C(C=C(C=C21)C3=CN=C(C=C3)N4CCNCC4)C(=O)NCC5=C(C=C(NC5=O)C)C)C
Outline: as §1

epoxomicin = compound: CC[C@H](C)[C@@H](C(=O)N[C@@H]([C@@H](C)O)C(=O)N[C@@H](CC(C)C)C(=O)[C@]1(CO1)C)NC(=O)[C@H]([C@@H](C)CC)N(C)C(=O)C [epoxomicin]
Outline: as §1

[9] = compound: CCn1c(C(=O)N(C2CC2)C2CC2)cc2c3c(ncn3C)c(Nc3cc(C)n(C)n3)nc21
Outline: as §1

[10] = compound: CN(C)CC(=O)Nc1ccc2[nH]c(=O)c3ccccc3c2c1
Outline: as §1

rosiglitazone = compound: CN(CCOC1=CC=C(C=C1)C[C@H]2C(=O)NC(=O)S2)C3=CC=CC=N3 (racemic) [rosiglitazone]
Outline: as §1

[11] = compound: CN1C2=C(C3=C1C(=O)N(N=C3)CC4=CC(=CC=C4)N)SC(=C2)S(=O)C
Outline: as §1

[12] = compound: CCn1cc(-c2ccnc3[nH]c(-c4cccc(CN(C)C)c4)cc23)c(-c2ccc(NC(=O)N(C)C)cc2)n1
Outline: as §1

[13] = compound: CN1CCC(CNc2ccc3ncc(-c4cccc(OC(F)(F)F)c4)n3n2)CC1
Outline: as §1

Measured: log2 fold change

QRICH1 (UniProt Q2TAL8)
Sequence of UniProt Q2TAL8 (Q2TAL8 whole entry, looked up): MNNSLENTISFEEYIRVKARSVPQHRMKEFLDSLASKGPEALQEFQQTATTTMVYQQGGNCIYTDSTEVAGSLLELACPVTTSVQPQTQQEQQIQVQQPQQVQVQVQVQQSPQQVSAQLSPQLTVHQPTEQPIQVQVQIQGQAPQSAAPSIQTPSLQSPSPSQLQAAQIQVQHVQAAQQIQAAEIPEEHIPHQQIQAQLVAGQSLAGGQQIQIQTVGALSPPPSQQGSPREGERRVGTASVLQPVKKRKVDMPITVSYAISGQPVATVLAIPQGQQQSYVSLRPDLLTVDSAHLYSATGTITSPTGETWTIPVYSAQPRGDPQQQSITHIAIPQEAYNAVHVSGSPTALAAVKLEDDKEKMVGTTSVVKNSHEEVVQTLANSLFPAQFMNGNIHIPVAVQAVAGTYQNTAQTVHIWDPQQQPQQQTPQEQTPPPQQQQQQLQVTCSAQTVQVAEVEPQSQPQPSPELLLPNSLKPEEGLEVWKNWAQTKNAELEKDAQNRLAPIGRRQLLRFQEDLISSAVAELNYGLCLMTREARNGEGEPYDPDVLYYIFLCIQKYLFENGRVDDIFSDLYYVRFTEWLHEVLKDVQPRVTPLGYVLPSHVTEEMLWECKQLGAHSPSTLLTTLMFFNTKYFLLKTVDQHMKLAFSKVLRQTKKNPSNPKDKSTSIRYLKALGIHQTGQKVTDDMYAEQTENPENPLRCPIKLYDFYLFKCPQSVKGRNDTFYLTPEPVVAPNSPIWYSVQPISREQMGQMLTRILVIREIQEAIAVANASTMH
active: [7] -0.464
inactive: [1] 0.064 | [2] -0.021 | [3] 0.06 | [4] 0.192 | Nexturastat A 0.158 | vemurafenib 0.173 | [5] 0.122 | [6] -0.215 | givinostat 0.07 | barasertib 0.214 | volasertib -0.39 | [8] 0.07 | epoxomicin 0.027 | [9] -0.163 | [10] 0.258 | rosiglitazone -0.017 | [11] 0

PNPLA4 (UniProt P41247)
Sequence of UniProt P41247 (P41247 whole entry, looked up): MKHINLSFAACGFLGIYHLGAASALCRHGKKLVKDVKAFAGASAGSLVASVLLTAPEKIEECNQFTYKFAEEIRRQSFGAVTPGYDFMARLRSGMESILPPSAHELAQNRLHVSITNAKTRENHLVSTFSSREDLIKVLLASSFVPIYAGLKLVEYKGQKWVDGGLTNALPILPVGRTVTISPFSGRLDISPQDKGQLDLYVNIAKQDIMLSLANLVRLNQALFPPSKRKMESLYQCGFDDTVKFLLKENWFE
inactive: [1] 0.418 | [2] -0.04 | [3] 0.409 | [4] 0.273 | vemurafenib -0.093 | [5] -0.025 | [6] -0.277 | barasertib 0.042 | [7] -0.152 | volasertib -0.093 | [8] -0.039 | [9] -0.083 | [10] -0.004 | rosiglitazone -0.081 | [11] 0.126
active: givinostat 1.1

PLK1 (UniProt P53350)
inactive: [1] 0.003 | [2] -0.052 | [3] -0.03 | [4] -0.012 | Nexturastat A 0.003 | vemurafenib 0.018 | [5] 0.029 | [6] 0.042 | barasertib 0.015 | [8] 0.049 | epoxomicin 0.044 | [9] -0.023 | [12] 0.033 | [10] -0.016 | rosiglitazone 0.016 | [11] -0.029 | [13] -0.068
active: givinostat -0.314 | volasertib -2.06

PRG4 (UniProt Q92954)
inactive: [1] -0.099 | [2] 0.034 | [4] 0.106 | Nexturastat A -0.007 | vemurafenib 0.008 | [6] -0.069 | givinostat 0.102 | barasertib -0.023 | [7] 0.073 | [8] -0.18 | epoxomicin -0.294 | [9] 0.053 | [12] 0.075 | [10] -0.239 | rosiglitazone 0.085 | [11] 0.015 | [13] -0.228

POM121 (UniProt Q96HA1)
Sequence of UniProt Q96HA1 (Q96HA1 whole entry, looked up): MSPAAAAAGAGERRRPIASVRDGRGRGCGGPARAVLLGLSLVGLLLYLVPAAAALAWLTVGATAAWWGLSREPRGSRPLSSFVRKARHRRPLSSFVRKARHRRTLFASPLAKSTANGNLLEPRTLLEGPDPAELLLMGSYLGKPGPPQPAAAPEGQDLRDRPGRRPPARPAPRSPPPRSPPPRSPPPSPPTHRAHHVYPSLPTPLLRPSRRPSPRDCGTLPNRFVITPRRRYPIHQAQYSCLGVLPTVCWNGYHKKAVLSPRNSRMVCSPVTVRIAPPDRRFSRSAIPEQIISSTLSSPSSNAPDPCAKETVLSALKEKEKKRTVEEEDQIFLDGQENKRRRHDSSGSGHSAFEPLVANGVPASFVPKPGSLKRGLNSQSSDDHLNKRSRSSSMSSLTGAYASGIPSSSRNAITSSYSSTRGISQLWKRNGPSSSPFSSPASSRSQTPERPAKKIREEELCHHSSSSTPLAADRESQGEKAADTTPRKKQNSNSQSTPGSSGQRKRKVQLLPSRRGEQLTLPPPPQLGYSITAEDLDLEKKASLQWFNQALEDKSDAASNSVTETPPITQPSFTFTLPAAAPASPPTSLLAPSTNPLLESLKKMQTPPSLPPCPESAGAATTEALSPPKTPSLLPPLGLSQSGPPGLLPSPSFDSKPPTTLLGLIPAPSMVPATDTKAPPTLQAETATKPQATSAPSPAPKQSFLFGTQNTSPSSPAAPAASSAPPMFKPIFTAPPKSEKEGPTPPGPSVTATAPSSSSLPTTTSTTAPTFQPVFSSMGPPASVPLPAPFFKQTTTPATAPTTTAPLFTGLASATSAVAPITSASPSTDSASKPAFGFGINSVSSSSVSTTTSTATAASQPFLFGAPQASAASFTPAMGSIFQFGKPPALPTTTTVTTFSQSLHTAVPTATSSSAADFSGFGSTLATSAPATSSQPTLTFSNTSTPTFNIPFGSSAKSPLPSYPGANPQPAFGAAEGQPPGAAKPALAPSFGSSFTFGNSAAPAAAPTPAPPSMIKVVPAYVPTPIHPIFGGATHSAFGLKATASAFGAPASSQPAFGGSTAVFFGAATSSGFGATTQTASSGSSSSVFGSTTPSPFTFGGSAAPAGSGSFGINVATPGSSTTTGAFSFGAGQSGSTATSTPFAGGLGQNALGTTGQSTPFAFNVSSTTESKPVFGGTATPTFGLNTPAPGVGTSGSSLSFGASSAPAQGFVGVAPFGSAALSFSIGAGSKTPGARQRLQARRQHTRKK
inactive: [1] -0.045 | [2] -0.032 | [3] -0.056 | [4] -0.074 | Nexturastat A 0.117 | vemurafenib -0.039 | [5] 0.007 | givinostat 0.119 | barasertib 0.111 | [7] -0.017 | volasertib -0.027 | [8] 0.056 | epoxomicin -0.062 | [9] -0.037 | [12] 0.03 | [10] -0.071 | rosiglitazone 0.001 | [11] 0.137 | [13] -0.149

PRKD2 isoform 3 (UniProt Q9BZL6)
active: volasertib -0.674
inactive: [1] 0.296 | [2] -0.26 | [3] 0.117 | [4] 0.028 | Nexturastat A 0.006 | vemurafenib 0.024 | [5] 0.058 | [6] 0.083 | givinostat -0.009 | barasertib 0.093 | [8] 0.149 | epoxomicin 0.049 | [9] 0.005 | [12] -0.089 | [10] 0.042 | rosiglitazone 0.144 | [11] 0.056 | [13] -0.316

PRCP (UniProt P42785)
Sequence of UniProt P42785 (P42785 whole entry, looked up): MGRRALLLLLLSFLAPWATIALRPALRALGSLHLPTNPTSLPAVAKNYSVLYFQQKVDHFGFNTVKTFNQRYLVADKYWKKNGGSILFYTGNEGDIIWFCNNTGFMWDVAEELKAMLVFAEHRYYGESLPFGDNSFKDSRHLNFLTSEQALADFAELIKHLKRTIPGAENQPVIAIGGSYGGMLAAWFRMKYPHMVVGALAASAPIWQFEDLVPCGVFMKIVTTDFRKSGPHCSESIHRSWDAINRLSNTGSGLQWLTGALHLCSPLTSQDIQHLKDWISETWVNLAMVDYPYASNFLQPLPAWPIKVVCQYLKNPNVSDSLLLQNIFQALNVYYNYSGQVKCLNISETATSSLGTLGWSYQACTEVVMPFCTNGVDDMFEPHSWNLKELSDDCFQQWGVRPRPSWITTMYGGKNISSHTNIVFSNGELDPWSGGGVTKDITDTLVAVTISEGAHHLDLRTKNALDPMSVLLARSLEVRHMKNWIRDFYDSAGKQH
inactive: [1] 0 | [2] 0.061 | [3] 0.022 | [4] -0.002 | Nexturastat A 0.072 | vemurafenib 0.008 | [5] 0.01 | [6] -0.082 | givinostat 0.035 | barasertib -0.008 | [8] -0.024 | epoxomicin -0.002 | [9] 0.037 | [12] 0.008 | [10] 0.014 | rosiglitazone 0.019 | [11] 0.024
active: [7] -0.265 | volasertib -0.291 | [13] -0.389

PKN2 (UniProt Q16513)
active: [13] -0.288
inactive: [1] 0.104 | [2] -0.005 | [3] 0.018 | [4] -0.012 | Nexturastat A 0.042 | vemurafenib 0.05 | [5] 0.086 | [6] 0.032 | givinostat 0.034 | barasertib 0.106 | volasertib -0.135 | [8] 0.159 | epoxomicin -0.027 | [9] -0.197 | [12] -0.046 | [10] 0.009 | rosiglitazone 0.026 | [11] 0.027

PLCL1 (UniProt Q15111)
Sequence of UniProt Q15111 (Q15111 whole entry, looked up): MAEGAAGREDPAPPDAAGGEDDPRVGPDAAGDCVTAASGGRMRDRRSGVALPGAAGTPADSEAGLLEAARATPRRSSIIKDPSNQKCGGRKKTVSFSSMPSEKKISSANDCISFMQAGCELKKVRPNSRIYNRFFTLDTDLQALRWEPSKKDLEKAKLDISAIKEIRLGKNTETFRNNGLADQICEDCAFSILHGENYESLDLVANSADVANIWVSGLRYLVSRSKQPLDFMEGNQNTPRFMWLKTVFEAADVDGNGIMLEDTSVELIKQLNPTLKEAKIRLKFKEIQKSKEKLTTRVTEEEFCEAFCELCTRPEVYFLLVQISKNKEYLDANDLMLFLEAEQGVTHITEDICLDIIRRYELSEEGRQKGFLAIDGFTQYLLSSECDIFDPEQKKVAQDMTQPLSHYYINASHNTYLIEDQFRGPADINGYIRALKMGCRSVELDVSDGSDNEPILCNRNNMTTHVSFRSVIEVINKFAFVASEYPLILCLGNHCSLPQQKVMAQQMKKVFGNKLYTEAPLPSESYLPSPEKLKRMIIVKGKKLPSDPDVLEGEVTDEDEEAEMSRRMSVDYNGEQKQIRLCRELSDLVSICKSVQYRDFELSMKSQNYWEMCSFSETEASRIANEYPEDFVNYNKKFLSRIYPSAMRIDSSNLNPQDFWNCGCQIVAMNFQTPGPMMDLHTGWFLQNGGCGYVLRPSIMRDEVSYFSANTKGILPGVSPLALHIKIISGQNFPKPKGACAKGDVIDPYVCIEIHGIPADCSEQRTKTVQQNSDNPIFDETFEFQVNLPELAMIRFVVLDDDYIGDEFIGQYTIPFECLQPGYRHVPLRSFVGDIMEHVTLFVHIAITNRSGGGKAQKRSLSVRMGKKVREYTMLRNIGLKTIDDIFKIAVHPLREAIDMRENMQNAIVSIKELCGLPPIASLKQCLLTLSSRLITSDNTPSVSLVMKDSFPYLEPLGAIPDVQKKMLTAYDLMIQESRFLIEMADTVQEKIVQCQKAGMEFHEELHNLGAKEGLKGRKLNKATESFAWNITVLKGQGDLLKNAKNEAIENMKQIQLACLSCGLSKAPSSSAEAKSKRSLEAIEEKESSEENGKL
inactive: [1] 0.056 | [2] -0.061 | [4] 0.03 | Nexturastat A 0.253 | vemurafenib 0.068 | [6] 0.159 | givinostat 0.21 | barasertib 0.205 | [7] -0.018 | [8] 0.232 | epoxomicin -0.034 | [9] -0.206 | [12] 0.311 | [10] 0.035 | rosiglitazone -0.128 | [13] -0.094

PGK2 (UniProt P07205)
inactive: [1] 0.019 | [2] 0.058 | [3] -0.075 | [4] 0.05 | Nexturastat A 0.039 | vemurafenib -0.084 | [5] -0.051 | [6] -0.006 | barasertib -0.046 | [7] 0.054 | volasertib 0.123 | [8] -0.028 | epoxomicin -0.037 | [12] 0.123 | [10] -0.112 | rosiglitazone 0.023 | [11] -0.059 | [13] 0.06

PTP4A2 (UniProt Q12974)
Sequence of UniProt Q12974 (Q12974 whole entry, looked up): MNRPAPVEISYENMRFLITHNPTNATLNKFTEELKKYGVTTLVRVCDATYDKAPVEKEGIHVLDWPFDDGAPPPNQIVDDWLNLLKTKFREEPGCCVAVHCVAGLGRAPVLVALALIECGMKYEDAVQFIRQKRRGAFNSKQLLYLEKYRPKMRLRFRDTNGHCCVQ
inactive: [1] 0.026 | [2] -0.045 | [3] 0.012 | [4] 0.076 | Nexturastat A -0.069 | vemurafenib -0.002 | [5] -0.129 | [6] 0.02 | givinostat -0.022 | barasertib -0.006 | [7] 0.039 | volasertib 0.083 | [8] 0.077 | epoxomicin 0.153 | [9] 0.027 | [10] -0.026 | rosiglitazone -0.124 | [11] -0.003

PATL1 (UniProt Q86TB9)
inactive: [1] 0.038 | [2] 0.031 | [3] -0.025 | [4] -0.064 | Nexturastat A 0.123 | vemurafenib -0.118 | [5] 0.005 | [6] 0.1 | givinostat 0.039 | barasertib 0.014 | [7] 0.109 | volasertib 0.013 | epoxomicin -0.041 | [9] -0.022 | [12] 0.051 | [10] 0.007 | rosiglitazone 0.078 | [11] 0.104
active: [13] -0.445

PEX5 isoform 4 (UniProt P50542)
inactive: [1] 0.089 | [2] -0.018 | Nexturastat A 0.145 | vemurafenib -0.066 | givinostat 0.127 | epoxomicin 0.2 | [9] 0.096 | [10] -0.017 | [11] 0.366

PARP1 (UniProt P09874)
active: [6] 0.555 | volasertib -0.57
inactive: [1] 0.116 | [2] -0.149 | [3] 0.071 | [4] 0.107 | Nexturastat A -0.13 | vemurafenib 0.112 | [5] 0.145 | givinostat 0.045 | barasertib 0.122 | [7] -0.233 | [8] 0.162 | epoxomicin 0.1 | [9] -0.088 | [12] 0.302 | rosiglitazone 0.086 | [11] 0.027 | [13] -0.146

POGZ (UniProt Q7Z3K3)
inactive: [1] 0.037 | [2] -0.025 | [3] 0.028 | [4] 0.008 | Nexturastat A -0.127 | vemurafenib 0.122 | [5] -0.024 | givinostat -0.142 | [7] -0.077 | volasertib -0.293 | epoxomicin 0.08 | [9] -0.088 | [12] -0.192 | [10] 0.07 | [11] 0.006 | [13] 0.063

PTK2B (UniProt Q14289)
Sequence of UniProt Q14289 (Q14289 whole entry, looked up): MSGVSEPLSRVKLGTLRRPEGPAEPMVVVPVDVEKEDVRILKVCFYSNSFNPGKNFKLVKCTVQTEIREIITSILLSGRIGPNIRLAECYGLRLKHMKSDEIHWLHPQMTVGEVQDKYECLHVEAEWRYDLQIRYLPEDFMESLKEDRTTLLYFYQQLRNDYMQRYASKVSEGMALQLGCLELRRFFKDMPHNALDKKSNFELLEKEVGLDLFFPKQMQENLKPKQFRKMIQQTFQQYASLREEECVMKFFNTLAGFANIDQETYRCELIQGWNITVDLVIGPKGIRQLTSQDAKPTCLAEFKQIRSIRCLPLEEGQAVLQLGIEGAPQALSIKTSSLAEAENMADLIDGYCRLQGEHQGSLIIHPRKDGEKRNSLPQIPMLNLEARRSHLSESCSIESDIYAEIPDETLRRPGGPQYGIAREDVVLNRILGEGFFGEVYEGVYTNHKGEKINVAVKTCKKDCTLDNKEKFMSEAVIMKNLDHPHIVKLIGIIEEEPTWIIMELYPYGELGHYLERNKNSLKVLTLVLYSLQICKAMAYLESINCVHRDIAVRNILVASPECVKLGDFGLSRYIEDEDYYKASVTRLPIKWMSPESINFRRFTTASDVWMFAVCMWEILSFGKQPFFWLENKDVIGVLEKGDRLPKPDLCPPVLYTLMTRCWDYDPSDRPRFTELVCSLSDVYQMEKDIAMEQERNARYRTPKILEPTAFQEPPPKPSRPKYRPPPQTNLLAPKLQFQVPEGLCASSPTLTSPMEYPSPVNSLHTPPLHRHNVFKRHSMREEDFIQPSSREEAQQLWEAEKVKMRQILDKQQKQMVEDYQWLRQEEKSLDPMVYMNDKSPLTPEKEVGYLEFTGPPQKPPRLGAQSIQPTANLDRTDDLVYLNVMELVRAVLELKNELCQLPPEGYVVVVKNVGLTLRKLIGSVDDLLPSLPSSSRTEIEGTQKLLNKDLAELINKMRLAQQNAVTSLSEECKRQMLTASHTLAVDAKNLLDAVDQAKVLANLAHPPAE
inactive: [1] -0.09 | [2] 0 | [3] 0.06 | [4] -0.008 | Nexturastat A 0.217 | vemurafenib -0.129 | [5] 0 | [6] 0.06 | givinostat 0.421 | barasertib 0.031 | [8] -0.244 | epoxomicin -0.012 | [9] -0.198 | [12] -0.141 | [10] 0.017 | rosiglitazone 0.165 | [11] 0.082 | [13] -0.051
active: volasertib -1.28

PCBP2 (UniProt F8VRH0)
inactive: [1] 0.419 | [3] 0.019 | [4] 0.172 | Nexturastat A 0.136 | vemurafenib -0.235 | [5] 0.123 | [6] -0.199 | givinostat 0.04 | barasertib -0.201 | [7] -0.005 | volasertib -0.051 | [8] 0.165 | epoxomicin -0.252 | [9] 0.043 | [12] -0.201 | [10] 0.139 | rosiglitazone -0.042 | [11] -0.306 | [13] -0.149
